# Target: ITGAM
# Assay: pooled miR-30 sensor sort-seq; sequence = guide strand
# Conditions: shRNA
# Note: reference of the scale not given here.
row,Sequence,sensor-assay potency score (higher = more potent)
1,TTCATGTCTGAATCCACTCTGG,0.203
2,TTACACTCAAATACATTCCTTG,0.424
3,TTAGAGTCTACATCAAACGTGA,0.224
4,TTGATGTACCAGTCAAACGAGA,-0.909
5,TTCCTTGCCTTTCACCACCTGA,-0.688

# Target: ITLN1
# Assay: as above
# Conditions: shRNA
row,Sequence,sensor-assay potency score (higher = more potent)
1,TAGACCACAGGGATCACCGGGC,0.112
2,TTCGTCTTTGATTTCCTTGCAG,0.319
3,TAACATTCTAGCTACTGGGTAA,-0.292
4,ATGCACTAGGACATTCGTCTTT,-0.936
5,TGCACTAGGACATTCGTCTTTG,-0.456
6,TTAGCCTCATCTGTACTCCATC,-0.855
7,TGAACTGAACAAATCCCGCAGT,0.114
8,TCGTCTTTGATTTCCTTGCAGC,-0.887
9,TTGTCAGTCCAACACTTTCCTT,-1.43
10,TTCCATATCCACTCCAATCAAA,-1.07
11,TGTCAGTCCAACACTTTCCTTC,0.0274
12,TTTCACTGGATATTTCTGGTAG,0.272
